Reference: the supplement of paper PMC6089552
The campaign covered roughly 3,200 compounds. About 300 (9.4%) showed activity. This excerpt belongs to a sample that is enriched for actives.

Test system: A673/TR/shEF
Assay: cell viability (LOESS-normalised, relative to median of negative controls) (log2 ratio); higher = more viable cells (less compound effect), active = hit call of the paper (over 3 MAD below the median)
Conditions: treatment time: 72 h
How it was run: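 Doxycycline, present or absent from 24 h before compounds, was used to induce EWS-FLI1 shRNA knockdown in A673/TR/shEF Ewing sarcoma cells at 1,500 per well in 384-well plates. Cells then received library compounds at two or more concentrations, or DMSO controls, for three days. Viability was measured by CellTiter-Glo luminescence on an Envision reader, and per-plate LOESS correction, division by the negative-control median and log2 transformation followed.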

[1] = 0.25 µM, library screen: screen1, EWS-FLI1 expression: high (no doxycycline)
[2] = 0.25 µM, library screen: screen1, EWS-FLI1 expression: low (doxycycline-induced shRNA knockdown)
[3] = 2.5 µM, library screen: screen1, EWS-FLI1 expression: high (no doxycycline)
[4] = 2.5 µM, library screen: screen1, EWS-FLI1 expression: low (doxycycline-induced shRNA knockdown)
[5] = 0.103 µM, library screen: screen3, EWS-FLI1 expression: high (no doxycycline)
[6] = 0.103 µM, library screen: screen3, EWS-FLI1 expression: low (doxycycline-induced shRNA knockdown)
[7] = 0.308 µM, library screen: screen3, EWS-FLI1 expression: high (no doxycycline)
[8] = 0.308 µM, library screen: screen3, EWS-FLI1 expression: low (doxycycline-induced shRNA knockdown)
[9] = 0.926 µM, library screen: screen3, EWS-FLI1 expression: high (no doxycycline)
[10] = 0.926 µM, library screen: screen3, EWS-FLI1 expression: low (doxycycline-induced shRNA knockdown)
[11] = 2.8 µM, library screen: screen3, EWS-FLI1 expression: high (no doxycycline)
[12] = 2.8 µM, library screen: screen3, EWS-FLI1 expression: low (doxycycline-induced shRNA knockdown)
[13] = 8.3 µM, library screen: screen3, EWS-FLI1 expression: high (no doxycycline)
[14] = 8.3 µM, library screen: screen3, EWS-FLI1 expression: low (doxycycline-induced shRNA knockdown)
[15] = 25 µM, library screen: screen3, EWS-FLI1 expression: high (no doxycycline)
[16] = 25 µM, library screen: screen3, EWS-FLI1 expression: low (doxycycline-induced shRNA knockdown)
[17] = 0.25 µM, library screen: screen2, EWS-FLI1 expression: high (no doxycycline)
[18] = 0.25 µM, library screen: screen2, EWS-FLI1 expression: low (doxycycline-induced shRNA knockdown)
[19] = 2.5 µM, library screen: screen2, EWS-FLI1 expression: high (no doxycycline)
[20] = 2.5 µM, library screen: screen2, EWS-FLI1 expression: low (doxycycline-induced shRNA knockdown)

Measured: cell viability (log2)

O=c1ccc2cc(O[C@@H]3OC(CO)[C@@H](O)C(O)C3O)c(O)cc2o1 (stereo not given in full)
inactive: [1] 0.0986 | [2] -0.0879 | [3] 0.201 | [4] 0.107

CC(C)N(C(=O)SCC(Cl)=C(Cl)Cl)C(C)C
inactive: [1] 0.0806 | [2] 0.0889 | [3] -0.00898 | [4] 0.0996

CC1=C2C[C@H]3[C@@H](CC=C4C[C@@H](O)CC[C@@]43C)[C@@H]2CC[C@]12O[C@@H]1C[C@H](C)CN[C@H]1[C@H]2C
inactive: [5] 0.00521 | [6] 0.0036 | [7] 0.012 | [8] 0.0389 | [9] -0.00313 | [10] 0.0472 | [11] 0.0157 | [12] 0.0183 | [13] -0.0322 | [14] 0.102 | [15] -0.00963 | [16] 0.053

Cc1cccc(CN2CCN(Cc3ccc(F)cc3)CC2)c1
inactive: [1] 0.0688 | [2] 0.0518 | [3] 0.143 | [4] 0.0989

C[C@H]1OC[C@@H](C[N+](C)(C)C)O1
inactive: [17] 0.185 | [18] 0.123 | [19] 0.146 | [20] 0.0964

C[C@H]1O[C@@H](C[N+](C)(C)C)CS1
inactive: [17] 0.209 | [18] 0.0237 | [19] -0.0233 | [20] 0.035

O=C(OC1CC2CCC(C1)[N+]21CCCC1)C(O)(c1ccccc1)c1ccccc1 (stereo not given)
inactive: [5] 0.0271 | [6] 0.0529 | [7] 0.0379 | [8] 0.0384 | [9] -0.0177 | [10] 0.0427 | [11] 0.0921 | [12] 0.0957 | [13] 0.022 | [14] 0.0679 | [15] 0.0665 | [16] 0.0295

C=C1[C@H]2CCC3[C@@](CC[C@@H]4[C@H](C(=O)O)C[C@@H](O[C@H]5O[C@H](CO)[C@@H](OS(=O)(=O)O)[C@H](OS(=O)(=O)O)[C@H]5OC(=O)CC(C)C)C[C@@]34C)(C2)[C@H]1O (stereo not given in full)
inactive: [1] 0.138 | [2] 0.098 | [3] 0.0683 | [4] 0.0267

COc1nc(NC(C)C)nc(NC(C)C)n1
inactive: [1] -0.00161 | [2] 0.0381 | [3] 0.104 | [4] 0.186

COC(=O)/C=C(\C)OP(=O)(OC)OC
inactive: [1] -0.00893 | [2] -0.0133 | [3] 0.034 | [4] 0.0603

CCC(C)C(OC(C)=O)C(=O)O[C@H]1[C@H](O)C2[C@@]3(C)C=CC(=O)C(C)(C)C3C[C@@H](OC(=O)C(O)C(C)C)[C@@]2(C)[C@@]23O[C@@H]2C[C@@H](c2ccoc2)[C@]13C (stereo not given in full)
inactive: [1] 0.0564 | [2] 0.0957 | [3] 0.0934 | [4] 0.141

CN(C)[C@@H]1C(=O)C(C(N)=O)=C(O)[C@@]2(O)C(=O)C3=C(O)c4c(O)cccc4[C@@](C)(O)[C@H]3[C@H](O)[C@@H]12
inactive: [5] 0.0702 | [6] 0.0143 | [1] 0.0991 | [2] 0.163 | [7] 0.0382 | [8] 0.159 | [9] 0.119 | [10] 0.101 | [3] 0.158 | [4] 0.172 | [11] 0.158 | [12] 0.126 | [13] 0.103 | [14] 0.0656 | [15] 0.0616 | [16] 0.0848

CN(C)[C@@H]1C(=O)C(C(N)=O)=C(O)[C@@]2(O)C(=O)C3=C(O)c4c(O)cccc4[C@@](C)(O)[C@H]3C[C@@H]12
inactive: [2] 0.111 | [3] -0.0332 | [4] 0.155
active: [1] -0.127

CN1Cc2c(ccc3c2OCO3)[C@@H]2[C@H]1c1cc3c(cc1C[C@@H]2O)OCO3
inactive: [1] 0.0821 | [2] 0.0876 | [3] -0.0483 | [4] 0.0764

Ic1ccccc1CN[C@H]1C2CCN(CC2)[C@H]1C(c1ccccc1)c1ccccc1
inactive: [17] 0.128 | [18] 0.206 | [19] 0.245 | [20] 0.191

CC1(C)C(=O)C=C[C@]2(C)C1=C(O)C(=O)[C@@]1(C)[C@H]2CC[C@]2(C)[C@@H](c3ccoc3)C[C@@H]3O[C@]312
inactive: [1] 0.0131 | [2] 0.0981 | [3] -0.0522 | [4] 0.0901

CCCC(C)C1(CC)C(=O)NC(=S)NC1=O (stereo not given)
inactive: [1] 0.047 | [2] -0.0503 | [3] 0.164 | [4] 0.136

CNC(=O)Oc1cccc2c1OC(C)(C)O2
inactive: [1] 0.147 | [2] 0.159 | [3] 0.155 | [4] 0.0893

CCCCCC[C@H]1C(=O)O[C@H](C)[C@H](NC(=O)c2cccc(NC=O)c2O)C(=O)O[C@@H](C)[C@@H]1OC(=O)CC(C)C
active: [1] -0.888 | [2] -0.636 | [3] -1.71 | [4] -0.774

Cc1ccc2cc3c(ccc4ccccc43)c3c2c1CC3
inactive: [1] 0.0577 | [2] -0.00243 | [3] 0.111 | [4] 0.12

CC(C)Oc1cccnc1N(C)C1CCN(Cc2ccc(I)cc2)CC1
inactive: [17] 0.0944 | [18] 0.0215 | [19] 0.21 | [20] 0.0697

CC(C)N(C(=O)CCl)c1ccccc1
inactive: [1] 0.0295 | [2] 0.0848 | [3] 0.154 | [4] 0.0575

O=C(O)CNCP(=O)(O)O
inactive: [1] 0.0875 | [2] 0.0822 | [3] 0.124 | [4] 0.106

NCC(O)c1cc(O)c(O)cc1F (stereo not given)
inactive: [17] 0.233 | [18] 0.183 | [19] 0.0966 | [20] 0.0732

CC(=O)Oc1ccc(Cl)c2cccnc12
inactive: [1] 0.106 | [2] 0.136 | [3] 0.0698 | [4] 0.0992

CNc1ccccc1C(=O)O
inactive: [1] 0.0696 | [2] 0.0258 | [3] 0.131 | [4] 0.00755

C[CH2][Hg][S]c1ccccc1C(=O)O
inactive: [2] -0.123
active: [1] -0.15 | [3] -3.6 | [4] -2.98

CCCCOC(=O)c1ccccc1C(=O)OCCCC
inactive: [1] 0.118 | [2] 0.0394 | [3] 0.0831 | [4] -0.283

CC(=O)C1=C(O)[C@@H]2[C@H]3c4c[nH]c5cccc(c45)C[C@H]3C(C)(C)N2C1=O
inactive: [1] 0.0498 | [2] 0.042 | [3] 0.0855 | [4] 0.00492

COc1cc2c(cc1OC)C(=O)c1ccc(OC)c(OC)c1OCC(=O)C2
inactive: [1] 0.0297 | [2] 0.0329 | [3] 0.104 | [4] 0.0978

COc1cc2c(c(OC)c1OC)-c1ccc(OC)c(=O)cc1[C@@H](NC(C)=O)CC2
active: [1] -4.23 | [2] -0.935 | [17] -3.33 | [18] -0.503 | [3] -4.18 | [4] -0.869 | [19] -3.21 | [20] -0.472 | 25 µM, library screen: screen2, EWS-FLI1 expression: high (no doxycycline) -3.45 | 25 µM, library screen: screen2, EWS-FLI1 expression: low (doxycycline-induced shRNA knockdown) -0.515
inactive: 0.025 µM, library screen: screen2, EWS-FLI1 expression: high (no doxycycline) 0.127 | 0.025 µM, library screen: screen2, EWS-FLI1 expression: low (doxycycline-induced shRNA knockdown) 0.0363

COc1cc2c(c(OC)c1OC)-c1ccc(O)c(=O)cc1C(NC(C)=O)CC2 (stereo not given)
inactive: [1] 0.0964 | [2] 0.0193
active: [3] -1.1 | [4] -0.493

COc1ccc2c(c1O)-c1c(OC)c(OC)cc3c1[C@H](C2)N(C)CC3
inactive: [1] -0.01 | [2] -0.0109 | [3] 0.111 | [4] 0.131

C=C(C)c1cc2cc(C(C)=O)c(O)cc2o1
inactive: [1] 0.113 | [2] 0.098 | [3] 0.0228 | [4] 0.00912

OCC(O)Cc1ccc2c(c1)OCO2 (stereo not given)
inactive: [1] 0.0615 | [2] 0.039 | [3] 0.0501 | [4] 0.111

CC1(C)C(=O)[C@@H]2O[C@@H]2[C@@]2(C)C1C[C@@H](O)[C@]1(C)C2CC[C@@]2(C)[C@H](c3ccoc3)OC(=O)C3OC321 (stereo not given in full)
inactive: [1] 0.0599 | [2] 0.093 | [3] 0.0793 | [4] 0.18

CC1(C)C(=O)C=C[C@]2(C)[C@H]3CC[C@@]4(C)[C@H](c5ccoc5)OC(=O)[C@H]5O[C@]54[C@]3(C)[C@H](O)C[C@@H]12
inactive: [1] -0.0265 | [2] 0.039 | [3] 0.0641 | [4] 0.0262

Cc1ccccc1CN1CCN(Cc2ccc(F)cc2)CC1
inactive: [1] 0.0915 | [2] 0.13 | [3] 0.113 | [4] 0.0962

C[C@@H]1CC[C@@]2(OC1)O[C@H]1[C@@H](O)[C@H]3[C@@H]4CC[C@H]5C[C@@H](O[C@@H]6O[C@H](CO)[C@H](O[C@@H]7O[C@H](CO)C(O)[C@H](O[C@@H]8OC[C@@H](O)[C@H](O)[C@H]8O)[C@H]7O[C@@H]7O[C@H](CO)[C@H](O)[C@H](O[C@@H]8O[C@H](CO)[C@@H](O)[C@H](O)[C@H]8O)[C@H]7O)[C@H](O)[C@H]6O)[C@H](O)C[C@]5(C)[C@H]4CC[C@]3(C)[C@H]1[C@@H]2C (stereo not given in full)
inactive: [1] 0.0473 | [2] 0.00355 | [3] 0.099 | [4] 0.184

C[C@H]1CC[C@]2(NC1)O[C@H]1C[C@H]3[C@@H]4CC[C@H]5C[C@@H](O)CC[C@]5(C)[C@H]4CC[C@]3(C)[C@H]1[C@@H]2C
inactive: [1] 0.0391 | [2] 1.7e-05 | [3] 0.161 | [4] 0.0669

C[C@H]1CC[C@]2(NC1)O[C@H]1C[C@H]3[C@@H]4CC[C@H]5C[C@@H](O[C@@H]6O[C@H](CO)[C@H](O[C@@H]7O[C@H](CO)[C@@H](O)[C@H](O[C@@H]8OC[C@@H](O)[C@H](O)[C@H]8O)[C@H]7O[C@@H]7O[C@H](CO)[C@@H](O)[C@H](O)[C@H]7O)[C@H](O)[C@H]6O)CC[C@]5(C)[C@H]4CC[C@]3(C)[C@H]1[C@@H]2C
active: [3] -1.17 | [4] -1.98
inactive: [1] 0.0131 | [2] -0.12
